This assay can be described thus: In vitro enzyme assay to detect hydrolysis of chlorophenol red-beta-D-[…] directly proportional to the number of Toxoplasma stably expressing beta-galactosidase. Type of assay: functional, organism-based, Toxoplasma gondii. Set-up: scale not given: in the data most compounds retested in dose-response had high values.

Each structure is given as a SMILES string. Among all 85,000 compounds or so, about 440 (0.52%) showed an effect of 50% or more. The entries come from a sample that favours strong results as a whole.

`CN(C)C(=O)C1CCN(Cc2ccccc2F)CC1`: the “Percent Effect” value (50 µM) worked out at -0.8921%.

As to `Cc1ccc(N)c(C)n1`, the “Percent Effect” value (50 µM) came out at 4.322%.

As to `CCCOC(C)C(=O)NCCc1noc(CO)n1` (stereo unspecified), the “Percent Effect” value (50 µM) is -15.52%.

For the compound `CC(=O)c1csc(C(=O)N2CCCC2C(C)(C)O)c1` (stereo unspecified), the “Percent Effect” value (50 µM) is recorded as -8.417%.

Take `COc1ccc(C)cc1-c1[nH]c2ccccc2c1C(=O)O`: under “10 µM”, the “Percent Effect” value was determined as 55.01%.

Turning to `CCCc1nc(N2CCCCCC2)c2c(n1)c(C)nn2CC`, where the note is “10 µM”, the “Percent Effect” value is listed as 14.57%.

Regarding `Cc1nccn1CCNc1cc(C2CC(O)C2)ncn1` (stereo unspecified), the “Percent Effect” value (50 µM) amounted to 47.03%.

Consider `COC(=O)c1cnc(C)c(OC)c1`, for which, for the setting “50 µM”, the “Percent Effect” value was determined as -7.167%.

`NCC(=O)Nc1ccccc1`: where the note is “50 µM”, the “Percent Effect” value came out at 0.1294%.

`CCc1ccc(NC(=O)C(C)Nc2cccc3c2OCCO3)cc1` (stereo unspecified): the “Percent Effect” value (10 µM) amounted to 82.59%.

Regarding `Cc1cc(CCC(=O)NCCC(N)=O)ccc1Br`, the “Percent Effect” value (50 µM) amounted to -2.096%.

Regarding `COc1ccc(NC(=O)Cn2nc(C)c(C(C)=O)c2C)cc1`, the “Percent Effect” value (10 µM) amounted to 89.45%.

In the case of `CC(C)(C)OC(=O)NCc1cc(C(N)=O)co1`, the “Percent Effect” value (50 µM) is given as -10.17%.

Turning to `Nc1cc(-c2cccnc2)on1`, under “50 µM”, the “Percent Effect” value is recorded as -0.8399%.

Consider `CC(C)Nc1cc(-c2c[nH]nc2C2CCN(C(=O)C3CC3)C2)ccn1` (stereo unspecified), for which, where the note is “10 µM”, the “Percent Effect” value was determined as 77.26%.

In the case of `CCCc1cc(C(=O)NCCC2=CCCCC2)[nH]n1`, where the note is “10 µM”, the “Percent Effect” value is 32.61%.

`Cc1ccccc1OCCC(=O)OC(C)C(=O)Nc1sccc1C(N)=O` (stereo unspecified): for the setting “10 µM”, the “Percent Effect” value is -4.306%.

In the case of `O=C(CNC1(CO)CCOCC1)Nc1cccc(F)c1`, for the setting “50 µM”, the “Percent Effect” value is -18.29%.

Turning to `COCCN(Cc1cccs1)C(=O)CC1CCNC1` (stereo unspecified), for the setting “50 µM”, the “Percent Effect” value is 11.69%.

For `CCc1nnc(Nc2cc(C)nc(C3CCN(c4ccncn4)C3)n2)s1` (stereo unspecified), the “Percent Effect” value (10 µM) turned out to be 84.37%.

For `CSCc1nnc(SCC(=O)NC2(C#N)CCCC2)o1`, the “Percent Effect” value (50 µM) was 9.959%.

Consider `Cc1nc(-n2nc(-c3cccs3)cc2N)[nH]c(=O)c1C`, for which the “Percent Effect” value (10 µM) is on record as 4.893%.

Take `CN1CCc2[nH]nc(C(=O)N3CCC4(CCCO4)CC3)c2C1`: for the setting “10 µM”, the “Percent Effect” value is on record as 1.903%.

For the compound `CSc1ccc(CNc2ccn(CCC(N)=O)n2)cc1`, the “Percent Effect” value (50 µM) is -4.331%.

In the case of `CCc1cc(=O)[nH]c(-c2ccc(NCCC(C)O)nc2)n1` (stereo unspecified), the “Percent Effect” value (10 µM) is listed as 3.239%.

With `CNC(=O)NCc1cccnc1OC1CCCC1`, the “Percent Effect” value (50 µM) was determined as 56.84%.

As to `CN(Cc1cnccn1)C(=O)c1ccc(CSc2nnc[nH]2)o1`, the “Percent Effect” value (10 µM) is reported as -8.183%.

With `CCCn1nc2c(cc1=O)CN(c1ncnc3ccsc13)CC2`, under “10 µM”, the “Percent Effect” value was -2.045%.

Consider `CCn1nc(C)c2nnn(CC(=O)Nc3ccc(C)cc3)c(=O)c21`, for which, for the setting “10 µM”, the “Percent Effect” value is 5.455%.

With `CCN1CCc2nc(NC(=O)c3cc(Br)c[nH]3)sc2C1`, the “Percent Effect” value (50 µM) is -7.995%.

Regarding `COCC(C)S(=O)(=O)N1CCCCC1` (stereo unspecified), the “Percent Effect” value (50 µM) is reported as 6.357%.

With `Cn1cc(NC(=O)CC2C=CCC2)cc(Br)c1=O` (stereo unspecified), the “Percent Effect” value (50 µM) is on record as -2.451%.

Turning to `COCC(=O)NCc1nn(CCN2CCCC2)c(=O)c2ccccc12`, the “Percent Effect” value (10 µM) is given as 94.96%.

Consider `Cc1cc(=O)n(CC(=O)Nc2ccc(Cl)cc2)nc1C`, for which the “Percent Effect” value (10 µM) is recorded as 3.812%.

Regarding `O=C(Nc1ccncc1)N1CCN(CC2CC2)CC1`, the “Percent Effect” value (50 µM) is 11.51%.

Take `CC(C)(NC(=O)c1ccc(-c2ccc(F)cc2)s1)C(N)=O`: the “Percent Effect” value (10 µM) is 16.31%.

Consider `CN(C)S(=O)(=O)N1CC(=O)NCC1(C)C`, for which the “Percent Effect” value (50 µM) stood at 14.19%.

On to `CN1CCCN(C(=O)c2ccc(N(C)C)cc2F)CC1`, for which, for the setting “50 µM”, the “Percent Effect” value is reported as -3.403%.

Consider `Fc1ccc(NCC2CCC3(CC2)OCCO3)nc1`, for which, under “50 µM”, the “Percent Effect” value is 8.487%.

With `CC(N)c1nnc2ccccn12` (stereo unspecified), the “Percent Effect” value (50 µM) was 17.22%.

As to `c1cncc(CCNCc2cccc3c2OCCO3)c1`, for the setting “50 µM”, the “Percent Effect” value is -5.823%.

In the case of `Fc1ccc(CN2CCCC2Cn2cccn2)c2ncccc12` (stereo unspecified), the “Percent Effect” value (10 µM) is given as 4.2%.

On to `CNc1ncc2c(n1)CN(C1CCCC1)C2=O`, for which the “Percent Effect” value (10 µM) is on record as 52.32%.

On to `Cc1noc(CCCNC(=O)CNC(=O)c2cc3ccccc3[nH]2)n1`, for which the “Percent Effect” value (10 µM) is listed as 4.234%.

For `CCCNc1cc(-c2c[nH]nc2C2CCN(C(=O)C3CCC3)C2)ccn1` (stereo unspecified), where the note is “10 µM”, the “Percent Effect” value was found to be 94.14%.

For `NCc1ccncc1OCC(F)(F)F`, the “Percent Effect” value (50 µM) is given as 19.9%.

Take `Cc1cnn(-c2cncc(C(N)=O)c2)c1`: for the setting “10 µM”, the “Percent Effect” value is on record as 0.2718%.

With `CC1(C)CNCCC(=O)C1`, the “Percent Effect” value (50 µM) is listed as -1.716%.

As for `CCN1CCCC1CNC(=O)c1cccc(OC)c1` (stereo unspecified), the “Percent Effect” value (50 µM) was 4.98%.

For `Cc1[nH]ncc1C(=O)NCCCSCC(C)C`, under “50 µM”, the “Percent Effect” value is recorded as 11.62%.

As to `CNC(=O)CN(C)C(=O)Cc1c[nH]c2ccccc12`, where the note is “50 µM”, the “Percent Effect” value is 2.87%.

In the case of `COc1c(C)cnc(CN(C)C2CCCCC2)c1C`, the “Percent Effect” value (10 µM) came to 62.27%.

As to `COC(=O)c1ccc(CN2CCCC(CO)C2)cc1` (stereo unspecified), the “Percent Effect” value (50 µM) is given as -14.35%.

`COCc1ccc(C(=O)N2CCN(CCS(C)(=O)=O)CC2)cc1`: the “Percent Effect” value (10 µM) is reported as -0.2262%.

Consider `COc1cccc(N2CCC(CNCc3cccc(C#N)c3)C2)c1` (stereo unspecified), for which, under “10 µM”, the “Percent Effect” value amounted to -3.388%.

As to `c1ccc(C2=NOC3(CCN(Cc4c[nH]c5ccccc45)CC3)C2)cc1`, under “10 µM”, the “Percent Effect” value stood at 73.52%.

As for `O=C(NC1CCNC1)C1CCC1` (stereo unspecified), the “Percent Effect” value (50 µM) is given as 7.426%.

Turning to `CCN(Cc1nonc1C)C(=O)c1cc(C(F)(F)F)nn1C`, the “Percent Effect” value (10 µM) is 29.16%.

For `N[C@@H]1CC[C@@H]1NC(=O)c1scc2c1OCCO2`, the “Percent Effect” value (50 µM) is -7.783%.

With `Cc1cnc(CN2CC3(CCOC3)CCC2=O)cn1` (stereo unspecified), the “Percent Effect” value (50 µM) turned out to be -2.648%.

Consider `CC(C)COC1CCN(S(=O)(=O)N2CCCC2)CC1`, for which, under “50 µM”, the “Percent Effect” value was found to be 99.18%.

(Values after ChEMBL document CHEMBL3988442, “University of Dundee, Small-Polar-MMV Screening Library” (2021).)
